GRK2 inh: human GRK2 inhibition via aptamer displacement | actives 0.59% (n = 330,000) | inhibition of aptamer binding, % at 10 µM | bead flow cytometry, FAM-aptamer displacement from GRK2 | AID 488847 | P25098;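 active means inhibition of aptamer binding above 40%, roughly 3 SD of noise, on plates passing a quality check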;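 further: median bead fluorescence of bound FAM aptamer so fluorescent compounds give negative values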
PREPL inh: inhibits the human prolyl oligopeptidase-like enzyme; inhibition, % at 5.96 µM; AID 2751; recombinant PREPL, fluorescence polarization activity-based probe; actives 0.68% (n = 320,000); in the data active means inhibition above about 43%;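 further: 0% = enzyme with DMSO and 100% = wells lacking enzyme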
DSG3 Ab inh: inhibitors of pemphigus antibody binding to human desmoglein-3 | P32926 | DSG3-coupled beads, scFv-anti-DSG3-GFP binding, flow cytometry; hits give low values | binding (percent of control), % at 10 µM | actives 0.48% (n = 310,000) | AID 588358;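 active means binding more than 3 SD below its plate's average and above zero; inconclusive means below that plate limit but binding exactly zero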;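 further: hits lower antibody fragment binding to DSG3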
VLA-4 inh: inhibition in a human VLA-4 binding assay; inhibition, % (about 7 µM as worked out from the volumes in the protocol); P13612; AID 2557; VLA-4 expressing cells, ligand binding flow cytometry; actives 0.2% (n = 330,000); in the data active means inhibition above about 50%
GASC-1 inh: human JMJD2C demethylase inhibition | Q9H3R0 | GST-JMJD2C(1-420) H3K9me3 demethylation, DELFIA europium | inhibition, % at 2.35 µM | actives 0.069% (n = 330,000);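 active means more than half of a compound's replicate wells show inhibition beyond 50%, single wells judged on their own value; inconclusive means some, but no more than half, of replicates pass 50% inhibition; inactive means no replicate passes 50% inhibition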;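 further: signal counts dimethyl H3K9 product captured on neutravidin plate; 0% = median of DMSO wells and 100% = 0.3 times that DMSO median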
VLA-4 allo CP: human VLA-4 allosteric modulation in cherry picked compounds; shares compounds with VLA-4 inh; U937 cells, HUTS-21 LIBS mAb binding, flow cytometry; LDV ligand present at threefold Kd; inhibition, % at 6.7 µM; actives 2% (n = 1,300); AID 2813; in the data active means inhibition above about 40%;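 further: 0% = ligand without compound and 100% = no ligand background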
* marks the source's active call; other numbers are inactive results; u = inconclusive; x = no result given. This is a sample that favours compounds with a hit; in the whole collection about 1.6% have one here.

SMILES	GRK2 inh	PREPL inh	DSG3 Ab inh	VLA-4 inh	GASC-1 inh	VLA-4 allo CP
CC1(C)NCCN2C(=O)CSC21 (stereo unspecified)	0	17	102	-4	-2	x
CN(c1ccc(OCC(=O)N2CCN(C/C=C/c3ccccc3)CC2)cc1)S(=O)(=O)c1cccs1	0	17	92	0	4	x
CN1CCN(CCC(=O)OC2CC3CCC(C2)N3C)CC1 (stereo unspecified)	0	-4	112	12	2	x
O=C(OC1CC2CCC(N2)C1C(=O)O)c1ccccc1 (stereo unspecified)	1	-5	102	-6	x	3
CN(C)CC1CSCCC1(O)c1cccc(Cl)c1 (stereo unspecified)	0	12	x	-8	-4	x
CCC(CO)(C(=O)OC1CC2CCC(C1)N2C)c1ccccc1 (stereo unspecified)	2	9	98	-2	6	x
C=C(C=O)CC1CC(O)[C@]2(C)OC3C[C@@H]4OC5C[C@]6(C)O[C@]7(C)CCC8OC9C[C@]%10(C)OC(/C(C)=C\CO)C(O)CC%10OC9CC(C)C8OC7CC6O[C@]5(C)C/C=C\C4OC3CC2O1 (stereo partly specified)	0	-3	107	2	8	x
C=C(C=O)C[C@@H]1C[C@H](O)C2OC3C[C@]4(C)OC5/C=C\CC6OC7C(CC=CCC6OC5CCCC4OC3CC2O1)OC1CC2OC3CC(=O)OC3C[C@@H](C)C[C@@]2(C)OC1C[C@@H]7C (stereo partly specified)	0	7	x	60*	2	67*
COc1ccc(-c2csc(NC(=O)COC(=O)Cc3ccccc3)n2)cc1OC	2	3	x	-13	-4	x
COc1ccc(CCNCc2cccn2C)cc1OC	1	-4	103	-3	1	x
COc1ccc(-n2c(CN3CCOCC3)nc3ccccc3c2=O)c(OC)c1	3	5	130	7	-8	x
COC(=O)C1CN(C#N)N(c2ccc(Cl)cc2)C12c1ccccc1-c1ccccc12 (stereo unspecified)	0	18	56	62*	9	53*
COC(=O)CC1=C(C(=O)OC)C2(C(=O)Nc3c(C)cccc32)C(C#N)=C(N)O1 (stereo unspecified)	3	-2	104	107*	1	-6
CN1C2CCC1CC(OC(=O)c1cc(Cl)cc(Cl)c1)C2 (stereo unspecified)	0	9	108	93*	-2	-1
C[C@]12CCC(=O)C(O)=C1CC[C@@H]1[C@@H]2CC[C@]2(C)C(=O)CC[C@@H]12	0	-4	111	34	-12	x
C[C@]12CC[C@H](O)C[C@H]1CC[C@@H]1[C@@H]2C[C@@H](O)[C@]2(C)[C@@H](C3=CC(=O)OC3)CC[C@]12O	0	-2	114	51*	x	-2
Cc1nnc2ccc(-c3cccc(C(F)(F)F)c3)nn12	2	-4	118	63*	-10	-5
COc1cc(C(=O)OC2C[C@H]3CC[C@@H](C2)N3)ccc1O (stereo partly specified)	0	7	u	2	-7	-3
NC(=O)Cn1cc(C(=O)c2ccccc2)c2ccccc21	2	7	102	-7	8	0
O=C1C2CCCN2C(c2cccnc2)N1c1nccs1 (stereo unspecified)	1	21	103	8	-7	x
COc1cccc(-c2sc3ccccc3c2-c2ccc(OCCN3CCOCC3)cc2)c1	0	0	96	17	-7	-1
CC1(C)C[C@H]2C=C(C=O)[C@]3(C=O)C[C@]3(C)[C@H]2C1	9	22	97	65*	-10	48*
COc1cc(C(=O)OC2C[C@H]3CC[C@@H](C2)N3C)ccc1O (stereo partly specified)	3	x	99	11	-2	2
COc1ccc(C(=O)OC2CC3CCC(C2)[N+]3(C)[O-])cc1OC (stereo unspecified)	3	1	u	6	5	0
C[N+]1(C)C2CCC1CC(OC(=O)c1ccco1)C2 (stereo unspecified)	2	6	87	-9	-2	x

High-throughput results from PubChem BioAssay.
